# The full data set covers some 8,800 targets. This sample favours those with a hit. About 0.5% of all pairs of compound and target were hits. A number with no mark means an inactive call.
# Columns and labels:
# Assay in all cases: log2 fold change, soluble protein after heating vs DMSO (PISA); higher = thermal stabilisation; K562 lysate, 10 uM; active = over 0.2 and 3.5 SD of the protein, either way, in both replicates (recomputed)
# nilotinib = compound: Cc1cn(-c2cc(NC(=O)c3ccc(C)c(Nc4nccc(-c5cccnc5)n4)c3)cc(C(F)(F)F)c2)cn1 [nilotinib]
# In short: (§1)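 Values give the log-two fold change in thermal stability against solvent controls, from duplicates. Crude K562 extract at 1 mg/mL protein, made by dounce homogenisation in PBS pH 7.4 with 1 mM MgCl2, was treated with 10 μM compound for 30 min. After 3 min heating across 48°C-58°C, aliquots were pooled, adjusted to 0.5% NP-40 at 4°C and centrifuged at 21,000xg for 90 min. The supernatant was measured by TMTpro 16plex LC-MS/MS with channel sums equalised.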
# [1] = compound: Cc1nc(Nc2n[nH]c3c2CN(C(=O)N[C@H](CN(C)C)c2ccccc2)C3(C)C)c2sccc2n1
# In short: as §1
# dasatinib = compound: Cc1nc(Nc2ncc(C(=O)Nc3c(C)cccc3Cl)s2)cc(N2CCN(CCO)CC2)n1 [dasatinib]
# In short: as §1
# [2] = compound: Cc1ncc(-c2ccnc(Nc3ccc(S(C)(=O)=O)cc3)n2)n1C(C)C
# In short: as §1
# [3] = compound: Cn1cc(-c2ccc3c(c2)CCN3C(=O)Cc2cccc(C(F)(F)F)c2)c2c(N)ncnc21
# In short: as §1
# quisinostat = compound: Cn1cc(CNCC2CCN(c3ncc(C(=O)NO)cn3)CC2)c2ccccc21 [quisinostat]
# In short: as §1
# tipifarnib = compound: Cn1cncc1[C@@](N)(c1ccc(Cl)cc1)c1ccc2c(c1)c(-c1cccc(Cl)c1)cc(=O)n2C [tipifarnib]
# In short: as §1
# [4] = compound: NC(=O)Nc1cc(-c2cccc(F)c2)sc1C(=O)N[C@H]1CCCNC1
# In short: as §1
# [5] = compound: NC(=O)c1cnc(N[C@@H]2CCCC[C@@H]2N)nc1Nc1cccc(-n2nccn2)c1
# In short: as §1
# [6] = compound: NC1(c2ccc(-c3nc4ccn5c(=O)[nH]nc5c4cc3-c3ccccc3)cc2)CCC1
# In short: as §1
# [7] = compound: NCC(=O)Nc1ccc(-n2nc(C(F)(F)F)cc2-c2ccc3c(ccc4ccccc43)c2)cc1
# In short: as §1
# vorinostat = compound: O=C(CCCCCCC(=O)Nc1ccccc1)NO [vorinostat]
# In short: as §1
# silmitasertib = compound: O=C(O)c1ccc2c(c1)nc(Nc1cccc(Cl)c1)c1ccncc12 [silmitasertib]
# In short: as §1
# [8] = compound: O=C1NC(=O)C(c2cnc3ccccn23)=C1c1cn2c3c(cc(F)cc13)CN(C(=O)N1CCCCC1)CC2
# In short: as §1
# entospletinib = compound: c1cn2cc(-c3ccc4cn[nH]c4c3)nc(Nc3ccc(N4CCOCC4)cc3)c2n1 [entospletinib]
# In short: as §1
# Chain of UniProt Q9H6V9 (Q9H6V9 whole entry, looked up): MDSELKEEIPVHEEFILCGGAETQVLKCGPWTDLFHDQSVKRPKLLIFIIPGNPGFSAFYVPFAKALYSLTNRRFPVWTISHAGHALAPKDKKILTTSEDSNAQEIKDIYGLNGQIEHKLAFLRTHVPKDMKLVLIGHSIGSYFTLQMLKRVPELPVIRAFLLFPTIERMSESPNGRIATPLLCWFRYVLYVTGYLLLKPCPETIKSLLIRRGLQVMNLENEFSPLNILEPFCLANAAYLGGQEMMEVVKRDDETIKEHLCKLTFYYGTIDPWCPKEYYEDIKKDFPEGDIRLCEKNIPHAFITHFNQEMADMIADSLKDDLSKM
# Chain of UniProt Q9HD34 (Q9HD34 whole entry, looked up): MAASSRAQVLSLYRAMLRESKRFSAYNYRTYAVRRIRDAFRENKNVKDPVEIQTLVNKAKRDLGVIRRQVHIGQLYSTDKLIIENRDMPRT
# Chain of UniProt Q13015 (Q13015 whole entry, looked up): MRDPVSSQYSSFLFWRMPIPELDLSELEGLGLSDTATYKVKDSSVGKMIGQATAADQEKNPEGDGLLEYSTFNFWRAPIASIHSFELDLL
# Chain of UniProt Q8IWC1 (Q8IWC1 whole entry, looked up): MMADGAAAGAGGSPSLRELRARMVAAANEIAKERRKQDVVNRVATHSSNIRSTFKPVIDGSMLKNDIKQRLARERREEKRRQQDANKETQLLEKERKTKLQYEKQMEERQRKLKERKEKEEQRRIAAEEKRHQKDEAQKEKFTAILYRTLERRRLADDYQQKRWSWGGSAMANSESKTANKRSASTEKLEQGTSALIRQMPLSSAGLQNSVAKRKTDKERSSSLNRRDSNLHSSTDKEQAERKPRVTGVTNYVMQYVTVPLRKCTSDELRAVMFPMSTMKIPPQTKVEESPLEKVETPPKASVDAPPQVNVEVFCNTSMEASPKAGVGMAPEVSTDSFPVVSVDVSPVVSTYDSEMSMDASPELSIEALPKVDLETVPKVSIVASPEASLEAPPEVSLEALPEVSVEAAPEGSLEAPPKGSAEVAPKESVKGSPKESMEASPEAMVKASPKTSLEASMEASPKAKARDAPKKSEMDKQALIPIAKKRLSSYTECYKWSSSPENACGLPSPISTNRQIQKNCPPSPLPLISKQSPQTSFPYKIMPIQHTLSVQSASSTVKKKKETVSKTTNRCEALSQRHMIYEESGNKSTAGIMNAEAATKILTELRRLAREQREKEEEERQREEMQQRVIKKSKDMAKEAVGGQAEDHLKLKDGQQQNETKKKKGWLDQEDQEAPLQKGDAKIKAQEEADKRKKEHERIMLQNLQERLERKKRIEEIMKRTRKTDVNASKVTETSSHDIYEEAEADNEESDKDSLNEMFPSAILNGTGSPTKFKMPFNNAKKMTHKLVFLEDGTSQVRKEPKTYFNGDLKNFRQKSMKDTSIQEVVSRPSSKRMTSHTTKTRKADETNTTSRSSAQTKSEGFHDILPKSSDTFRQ
# Chain of UniProt O14733 (O14733 whole entry, looked up): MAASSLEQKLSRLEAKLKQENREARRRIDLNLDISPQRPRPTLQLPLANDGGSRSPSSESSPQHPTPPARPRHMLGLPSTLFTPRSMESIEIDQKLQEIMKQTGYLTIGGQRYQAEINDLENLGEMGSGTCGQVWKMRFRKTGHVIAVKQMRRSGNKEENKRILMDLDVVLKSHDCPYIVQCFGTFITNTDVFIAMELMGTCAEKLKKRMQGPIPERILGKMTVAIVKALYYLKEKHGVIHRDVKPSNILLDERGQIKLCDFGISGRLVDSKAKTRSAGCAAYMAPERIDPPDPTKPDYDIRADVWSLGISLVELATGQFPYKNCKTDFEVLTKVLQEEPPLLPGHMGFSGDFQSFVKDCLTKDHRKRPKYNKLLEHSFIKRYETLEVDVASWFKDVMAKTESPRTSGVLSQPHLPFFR
# Chain of UniProt Q9NS87 (Q9NS87 whole entry, looked up): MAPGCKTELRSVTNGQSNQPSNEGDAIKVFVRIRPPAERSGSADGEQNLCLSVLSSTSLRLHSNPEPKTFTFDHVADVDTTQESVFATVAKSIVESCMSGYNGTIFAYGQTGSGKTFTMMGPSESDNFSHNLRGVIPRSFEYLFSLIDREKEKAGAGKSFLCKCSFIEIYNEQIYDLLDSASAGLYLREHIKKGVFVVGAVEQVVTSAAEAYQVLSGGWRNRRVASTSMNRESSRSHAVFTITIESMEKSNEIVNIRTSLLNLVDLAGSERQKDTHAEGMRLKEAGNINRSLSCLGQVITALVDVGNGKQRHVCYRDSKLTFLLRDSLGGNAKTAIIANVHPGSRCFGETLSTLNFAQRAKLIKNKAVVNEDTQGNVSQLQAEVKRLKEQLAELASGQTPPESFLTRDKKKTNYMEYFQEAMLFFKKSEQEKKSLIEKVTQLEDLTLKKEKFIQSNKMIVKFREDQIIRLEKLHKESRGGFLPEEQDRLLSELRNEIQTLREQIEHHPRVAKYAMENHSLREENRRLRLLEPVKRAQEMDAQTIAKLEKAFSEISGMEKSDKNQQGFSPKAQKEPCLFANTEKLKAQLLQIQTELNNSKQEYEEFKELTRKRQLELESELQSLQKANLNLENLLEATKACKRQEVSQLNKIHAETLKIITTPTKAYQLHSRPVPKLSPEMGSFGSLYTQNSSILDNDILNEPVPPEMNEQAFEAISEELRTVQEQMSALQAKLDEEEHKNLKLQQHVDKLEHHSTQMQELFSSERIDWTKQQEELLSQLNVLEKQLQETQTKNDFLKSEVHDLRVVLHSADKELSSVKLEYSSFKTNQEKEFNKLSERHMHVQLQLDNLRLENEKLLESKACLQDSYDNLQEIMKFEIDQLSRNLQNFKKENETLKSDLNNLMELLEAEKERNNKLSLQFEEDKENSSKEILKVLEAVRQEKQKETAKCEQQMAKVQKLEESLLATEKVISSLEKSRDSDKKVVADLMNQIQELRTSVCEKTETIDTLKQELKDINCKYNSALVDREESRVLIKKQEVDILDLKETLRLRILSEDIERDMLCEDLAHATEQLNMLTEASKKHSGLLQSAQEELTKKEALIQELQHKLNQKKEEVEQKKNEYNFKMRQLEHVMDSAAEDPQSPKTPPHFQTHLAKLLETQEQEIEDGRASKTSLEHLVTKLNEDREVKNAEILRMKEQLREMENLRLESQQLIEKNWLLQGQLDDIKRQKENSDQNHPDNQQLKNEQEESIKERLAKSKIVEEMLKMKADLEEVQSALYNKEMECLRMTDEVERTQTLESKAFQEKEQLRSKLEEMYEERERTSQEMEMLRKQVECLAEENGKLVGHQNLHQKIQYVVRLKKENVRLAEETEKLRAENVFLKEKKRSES
# Chain of UniProt O95777 (O95777 whole entry, looked up): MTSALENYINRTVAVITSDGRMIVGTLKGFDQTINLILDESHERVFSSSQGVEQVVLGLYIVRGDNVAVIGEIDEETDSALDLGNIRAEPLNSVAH
# Chain of UniProt Q9P0L2 (Q9P0L2 whole entry, looked up): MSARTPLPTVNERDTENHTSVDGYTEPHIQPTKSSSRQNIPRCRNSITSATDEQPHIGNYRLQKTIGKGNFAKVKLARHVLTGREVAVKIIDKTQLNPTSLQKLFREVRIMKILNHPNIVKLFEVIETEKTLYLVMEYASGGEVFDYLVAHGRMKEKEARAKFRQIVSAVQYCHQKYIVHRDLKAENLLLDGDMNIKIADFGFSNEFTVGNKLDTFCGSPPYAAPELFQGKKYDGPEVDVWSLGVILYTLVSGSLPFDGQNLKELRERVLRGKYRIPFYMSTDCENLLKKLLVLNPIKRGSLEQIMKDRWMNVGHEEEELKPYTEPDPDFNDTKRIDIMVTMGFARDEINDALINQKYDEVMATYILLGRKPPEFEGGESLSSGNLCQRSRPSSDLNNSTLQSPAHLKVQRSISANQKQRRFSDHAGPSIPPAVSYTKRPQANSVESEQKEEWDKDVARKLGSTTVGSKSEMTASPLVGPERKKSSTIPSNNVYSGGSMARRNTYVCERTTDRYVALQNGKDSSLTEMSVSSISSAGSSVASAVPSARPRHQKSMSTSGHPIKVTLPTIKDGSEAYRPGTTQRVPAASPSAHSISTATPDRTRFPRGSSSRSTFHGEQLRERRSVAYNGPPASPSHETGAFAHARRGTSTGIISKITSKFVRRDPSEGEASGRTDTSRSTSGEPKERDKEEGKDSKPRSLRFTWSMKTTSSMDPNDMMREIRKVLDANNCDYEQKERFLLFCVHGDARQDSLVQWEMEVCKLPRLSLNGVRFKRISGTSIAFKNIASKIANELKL
# Chain of UniProt Q8WV92 (Q8WV92 whole entry, looked up): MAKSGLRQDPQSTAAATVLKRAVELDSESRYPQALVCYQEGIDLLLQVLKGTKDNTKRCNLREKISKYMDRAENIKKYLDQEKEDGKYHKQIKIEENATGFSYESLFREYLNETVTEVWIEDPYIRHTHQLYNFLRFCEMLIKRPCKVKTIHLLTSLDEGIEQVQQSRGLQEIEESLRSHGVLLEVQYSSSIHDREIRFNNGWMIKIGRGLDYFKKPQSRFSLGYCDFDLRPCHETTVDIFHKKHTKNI
Target,log2 fold change (nilotinib),log2 fold change [1],log2 fold change (dasatinib),log2 fold change [2],log2 fold change [3],log2 fold change (quisinostat),log2 fold change (tipifarnib),log2 fold change [4],log2 fold change [5],log2 fold change [6],log2 fold change [7],log2 fold change (vorinostat),log2 fold change (silmitasertib),log2 fold change [8],log2 fold change (entospletinib)
KIF15 (UniProt Q9NS87),-0.038,-0.003,-0.03,0.052,0.044,-0.058,0.008,0.003,0.011,0,0.017,-0.136,0.02,0.004,-0.024
MAP2K7 isoform 4 (UniProt O14733),0.017,-0.101,-0.093,0,0.22,0.001,-0.024,0.033,0.001,0.002,0.009,-1.09 (active),0.167,-0.051,-0.047
MLLT11 (UniProt Q13015),0.068,0.03,-0.015,-0.051,-0.06,-0.029,-0.204,0.107,0.011,0.055,0.08,0.104,-0.203,-0.016,0.034
MITD1 (UniProt Q8WV92),-0.022,0.089,0.011,-0.09,0.027,0.027,0.022,0.03,0.07,-0.047,0.01,0.255 (active),-0.051,-0.079,-0.024
LYRM4 (UniProt Q9HD34),0.009,-0.031,-0.061,0.052,-0.028,-0.093,-0.028,0.054,-0.036,-0.005,0.01,0.119,-0.019,0.023,0.007
LDAH isoform 2 (UniProt Q9H6V9),-0.062,0.023,-0.071,-0.003,0.017,-0.022,-0.077,0.037,-0.009,0.307 (active),-0.017,-0.13,0.064,0.033,-0.029
MRPL15 (UniProt Q9P015),0.011,-0.034,0.004,-0.028,-0.008,-0.022,0.012,0.005,0.012,-0.181,0.068,0.137,-0.071,-0.02,-0.061
MAP7D3 (UniProt Q8IWC1),-0.012,-0.01,0.03,-0.037,0.029,-0.101,0.014,0.003,-0.016,0.005,0.098,0.037,0.059,-0.046,-0.013
MARK1 (UniProt Q9P0L2),0.035,-0.113,-0.123,-0.019,0.003,0.092,0.023,-0.083,-0.03,-0.072,0.017,-0.225,0.485 (active),-0.059,0.049
LSM8 (UniProt O95777),0.132,0,0.012,0.045,0.004,-0.043,0.048,-0.02,-0.035,0.033,-0.052,0.063,-0.011,0.009,0.028

# From the supplement of paper PMC10849652
